In PubChem BioAssay (NCI) one finds growth data, which are given here for nine compounds.

About 83,000 compounds went through this panel and 20% of them were active in at least one assay; those are over-represented in the sample as a whole.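 Activity criterion: percent growth below 10, measured after cells in 96-well plates were exposed to a single compound concentration for 48 hours.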 A number with no mark means an inactive call. Active and inactive are the calls of the source.

Test systems include RPMI-8226 leukemia; OVCAR-8 ovarian; OVCAR-5 ovarian; OVCAR-4 ovarian; SK-OV-3 ovarian; IGROV1 ovarian; OVCAR-3 ovarian; HS 578T breast; NCI/ADR-RES ovarian; T-47D breast; BT-549 breast; MDA-MB-435 melanoma; SW-620 colon; MCF7 breast; HCT-116 colon; HCC-2998 colon; KM12 colon; SR leukemia.
Assay in all cases: NCI-60 one-dose screen, 48 h (100 = growth as untreated, 0 = no growth, -100 = all killed)
Conditions in all cases: 10 µM unless noted

Regarding `Clc1ccc(-c2nc3ccccc3s2)cc1Cl`, the growth is 104% in the assay with RPMI-8226 leukemia; 98.9% with OVCAR-8 ovarian; 103% in the assay on OVCAR-5 ovarian; 81.3% in the assay with OVCAR-4 ovarian; 108% in the assay on SK-OV-3 ovarian; 75% in the assay on IGROV1 ovarian. Moreover, the growth in the assay with OVCAR-3 ovarian was 92.7%; in the assay on HS 578T breast, 104%; with NCI/ADR-RES ovarian it was 98.1%; in the assay on T-47D breast, 61.3%; in the assay on BT-549 breast, 97.4%; in the assay on MDA-MB-435 melanoma, 121%. Also, the growth with SW-620 colon was 82.6%; with MCF7 breast it was 67.8%; in the assay on HCT-116 colon, 99%; in the assay with HCC-2998 colon, 93.9%; in the assay with KM12 colon, 97.1%.

Regarding `O=S(=O)(NCCCNc1nccc(-n2ccc3cccnc32)n1)c1ccc(Br)cc1`, the growth in the assay on SR leukemia was 112%; in the assay with OVCAR-8 ovarian it was 103%; in the assay on OVCAR-5 ovarian, 107%; with OVCAR-4 ovarian, 99.3%; with SK-OV-3 ovarian, 113%; with IGROV1 ovarian, 108%. The growth in the assay with OVCAR-3 ovarian is 112%; in the assay on HS 578T breast it was 103%; with T-47D breast, 95.6%; in the assay on MDA-MB-435 melanoma it was 107%; with SW-620 colon it was 110%; in the assay with MCF7 breast, 110%. Besides, the growth in the assay on HCT-116 colon is 105%; with HCC-2998 colon, 121%; in the assay on KM12 colon it was 98.3%.

For `COc1ccc(-n2c(=O)sc3c(Cl)nc(C)nc32)c(OC)c1`, the growth in the assay on RPMI-8226 leukemia was 106%; in the assay with OVCAR-8 ovarian, 56.9%; with OVCAR-5 ovarian, 92%; with OVCAR-4 ovarian it was 101%; in the assay with SK-OV-3 ovarian it was 83.8%; in the assay with IGROV1 ovarian, 28.8%. Moreover, the growth in the assay on OVCAR-3 ovarian is 68.8%; in the assay on HS 578T breast it was 93.9%; in the assay with NCI/ADR-RES ovarian, 101%; in the assay with T-47D breast it was 84.7%; in the assay on BT-549 breast, 91.6%; in the assay with MDA-MB-435 melanoma, 69.5%. In addition, the growth in the assay on SW-620 colon is 74.8%; with MCF7 breast it was 97.6%; in the assay with HCT-116 colon it was 64.7%; in the assay with HCC-2998 colon it was 87.3%; in the assay with KM12 colon, 90%.

Take `COc1cc(-c2nn(-c3cccc(NC(=O)Nc4cccc(C(F)(F)F)c4)c3)cc2-c2ccncc2)ccc1Cl`: the growth in the assay with RPMI-8226 leukemia was -14.8% (active); in the assay on OVCAR-8 ovarian, -36.2% (active); in the assay with OVCAR-5 ovarian it was 28.2%; in the assay with OVCAR-4 ovarian it was 11.1%; with SK-OV-3 ovarian, 4.13% (active); with IGROV1 ovarian it was 14%. Further, the growth in the assay on OVCAR-3 ovarian was -42% (active); in the assay with HS 578T breast, -13.7% (active); in the assay with NCI/ADR-RES ovarian it was -11.9% (active); in the assay on T-47D breast it was -4.03% (active); with BT-549 breast, -15.4% (active); in the assay with MDA-MB-435 melanoma, -50% (active). For the same compound, the growth in the assay on SW-620 colon was 8.92% (active); with MCF7 breast it was -6.3% (active); in the assay on HCT-116 colon, 0.0611% (active); in the assay with HCC-2998 colon, -18.4% (active); in the assay with KM12 colon, -27.8% (active).

Take `Cc1[nH]c2ccc(F)cc2c1CCNC(=O)C1CCN(C(=O)c2ccccc2)C1` (stereo unspecified): the growth in the assay on SR leukemia is 96.3% [25 µM]; in the assay on OVCAR-8 ovarian, 101% [25 µM]; in the assay with OVCAR-5 ovarian it was 81.8% [25 µM]; in the assay with OVCAR-4 ovarian it was 85.5% [25 µM]; with IGROV1 ovarian, 90.4% [25 µM]; in the assay with OVCAR-3 ovarian it was 101% [25 µM]. For the same compound, the growth with HS 578T breast was 90.9% [25 µM]; in the assay with NCI/ADR-RES ovarian, 97.6% [25 µM]; with T-47D breast it was 69.5% [25 µM]; with BT-549 breast, 94.7% [25 µM]; with MDA-MB-435 melanoma, 99.3% [25 µM]; with SW-620 colon, 102% [25 µM]. In addition, the growth in the assay with MCF7 breast was 90.9% [25 µM]; in the assay on HCT-116 colon, 99.7% [25 µM]; with HCC-2998 colon it was 106% [25 µM]; with KM12 colon, 102% [25 µM].

On to `c1ccc(-c2nc(N3CCNCC3)c3nc(-c4ccccc4)oc3n2)cc1`, for which the growth in the assay with SR leukemia was 0.501% (active); in the assay with OVCAR-8 ovarian, -30.5% (active); with OVCAR-5 ovarian it was -1.51% (active); with OVCAR-4 ovarian, -65.1% (active); in the assay on IGROV1 ovarian, -83.6% (active); with OVCAR-3 ovarian, -90.6% (active). For the same compound, the growth in the assay with HS 578T breast is 88.9%; in the assay on NCI/ADR-RES ovarian, -69.2% (active); with T-47D breast it was -56.6% (active); with BT-549 breast, 97.5%; in the assay with MDA-MB-435 melanoma, -93.7% (active); in the assay with SW-620 colon, -78.8% (active). Further, the growth in the assay with MCF7 breast was -69.2% (active); in the assay with HCT-116 colon, -89.4% (active); in the assay with HCC-2998 colon, -90.3% (active); with KM12 colon, -86.1% (active).

Consider `COc1cc(-c2nc(-c3nc4ccc(Cl)cc4[nH]3)cc3c2[nH]c2ccccc23)cc(OC)c1OC`, for which the growth with RPMI-8226 leukemia is 45.2%; in the assay on OVCAR-8 ovarian, 48.4%; with OVCAR-5 ovarian it was 93.3%; in the assay with OVCAR-4 ovarian, 59.9%; in the assay with SK-OV-3 ovarian it was 103%; in the assay on IGROV1 ovarian it was 52.6%. Moreover, the growth with OVCAR-3 ovarian is 82.8%; in the assay with HS 578T breast, 77.3%; in the assay with NCI/ADR-RES ovarian it was 55.6%; with T-47D breast it was 54.2%; in the assay with BT-549 breast, 70.8%; with MDA-MB-435 melanoma, 75.5%. In addition, the growth with SW-620 colon was 96.2%; in the assay with MCF7 breast, 47.9%; in the assay with HCT-116 colon, 58.7%; with HCC-2998 colon, 68.7%; with KM12 colon, 71%.

Regarding `COc1ccc(S(=O)(=O)n2cc(C(=O)C(=O)Nc3ccncc3)c3ccccc32)cc1F`, the growth in the assay with RPMI-8226 leukemia was 48.6%; with OVCAR-8 ovarian, 69%; in the assay on OVCAR-5 ovarian, 81.1%; with OVCAR-4 ovarian, 73.4%; in the assay on SK-OV-3 ovarian, 85%; in the assay on IGROV1 ovarian, 72%. In addition, the growth with OVCAR-3 ovarian was 85.6%; with HS 578T breast, 88.1%; with NCI/ADR-RES ovarian, 67.2%; in the assay with T-47D breast, 67.9%; with BT-549 breast, 77%; with MDA-MB-435 melanoma, 58%. The growth in the assay with SW-620 colon was 83.3%; with MCF7 breast, 69.8%; in the assay with HCT-116 colon it was 69.5%; in the assay on HCC-2998 colon it was 73.5%; in the assay on KM12 colon it was 75%.

As for `COc1ccc(-c2cc(-c3ccccc3)nc(SCCCC(=O)NO)n2)cc1OC`, the growth in the assay on SR leukemia is 4.39% (active); in the assay on OVCAR-8 ovarian, 5.05% (active); in the assay on OVCAR-5 ovarian, 11%; in the assay with OVCAR-4 ovarian, 6.41% (active); in the assay on SK-OV-3 ovarian it was -0.339% (active); in the assay on IGROV1 ovarian, 15.6%. In addition, the growth was -22.7% (active) in the assay with OVCAR-3 ovarian; 18% with HS 578T breast; -12.3% (active) with NCI/ADR-RES ovarian; 2.62% (active) with T-47D breast; 9.02% (active) with MDA-MB-435 melanoma; 12.5% with SW-620 colon. Besides, the growth in the assay with HCC-2998 colon was 34.7%; in the assay on KM12 colon it was 13.1%.
